Compound activity as filed in PubChem BioAssay.
Most compounds without a hit are left out; they make up all but 3% or so of the library.
PPC-1+TRAIL kill: compounds killing PPC-1 cancer cells with TRAIL present, primary screen, TRAIL potentiator project, ATPLite luminescence, uHTS; AID 1443, 2008; PPC-1 cells + TRAIL, ATPLite viability luminescence; cell killing (% activity), % at 4 µM or 5 µM; actives 0.41% (n = 220,000);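 active = cell killing above 50% in the first pass at 4 µM, then a duplicate retest at 5 µM averaging 50% or more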
SENP6 block: SENP6 protease inhibitors, primary screen, biochemical, luminescence, uHTS. Recombinant SENP6 catalytic domain, aminoluciferin luminescence. inhibition, % at 10 µM. AID 2599, 2010. Sentrin-specific protease 6 (Homo sapiens), Q9GZR1. actives 1.8% (n = 330,000);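 active = inhibition above about 50% at the single tested dose, limit read from the data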
SENP8 block-1: human SENP8 protease inhibitors, primary screen, biochemical, fluorescence, Nedd8 protein substrate, uHTS | actives 0.64% (n = 360,000) | recombinant SENP8 | AID 602440, 2012 | inhibition, % at 20 µM; in the data active = inhibition mostly above about 40%, no sharp cut-off; inactive = mostly below about 27%
Target sequence (Q96LD8 whole entry, looked up): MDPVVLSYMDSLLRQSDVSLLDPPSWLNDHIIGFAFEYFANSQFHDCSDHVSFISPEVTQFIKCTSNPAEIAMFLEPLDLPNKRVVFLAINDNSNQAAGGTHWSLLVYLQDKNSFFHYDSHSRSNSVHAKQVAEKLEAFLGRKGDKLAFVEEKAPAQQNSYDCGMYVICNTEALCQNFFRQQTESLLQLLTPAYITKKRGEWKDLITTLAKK
TRAIL sens C8: viability loss with TRAIL in NB7+C8 cells, primary screen, TRAIL sensitizer project, cell-based, ATPlite luminescence | inhibition (viability loss, TRAIL sensitization), % at 10 µM | actives 1% (n = 360,000);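 active = compounds causing at least 50% loss of cell viability in the single-dose screen, relative to plate controls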
SENP7 inh: SENP7 protease inhibitors, primary screen, biochemical, luminescence, uHTS | Sentrin-specific protease 7 (Homo sapiens), Q9BQF6 | recombinant SENP7, Z-RLRGG-aminoluciferin luminescence, 40 min | inhibition, % at 5 µM | actives 1.5% (n = 330,000);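 active = inhibition above about 50% at the single test dose, limit read from the data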
Target sequence (Q9BQF6 706-1050 limits assumed): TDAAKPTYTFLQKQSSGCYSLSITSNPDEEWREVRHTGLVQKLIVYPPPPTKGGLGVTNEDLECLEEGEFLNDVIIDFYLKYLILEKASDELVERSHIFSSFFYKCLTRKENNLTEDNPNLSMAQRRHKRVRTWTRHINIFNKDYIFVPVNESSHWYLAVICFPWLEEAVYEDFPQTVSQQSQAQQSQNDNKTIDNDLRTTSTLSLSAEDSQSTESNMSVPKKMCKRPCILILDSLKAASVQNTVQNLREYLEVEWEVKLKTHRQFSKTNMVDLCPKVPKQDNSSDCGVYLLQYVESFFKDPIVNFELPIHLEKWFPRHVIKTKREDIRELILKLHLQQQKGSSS
SENP8 block-2: SENP8 protease inhibitors, primary screen, biochemical, luminescence | actives 1.2% (n = 330,000) | inhibition, % at 10 µM | purified SENP8, Z-RLRGG-aminoluciferin cleavage | AID 2540, 2010 | Sentrin-specific protease 8 (Homo sapiens), Q96LD8; in the data active = inhibition above about 50%
SENP8 conf: SENP8 protease inhibitors, retest, confirmation, biochemical, luminescence, single concentration | shares compounds with SENP7 inh | Recombinant SENP8, Z-RLRGG-aminoluciferin luminescence, 60 min | inhibition, % at 12.5 µM | actives 40% (n = 6,200) | AID 488912, 2010;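 active = mean inhibition across replicates above about 50%, limit read from the data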
SENP6 conf: SENP6 protease inhibitors, confirmation, biochemical, luminescence, single concentration; shares compounds with SENP7 inh; recombinant SENP6, Z-RLRGG-aminoluciferin luminescence; inhibition, % at 12.5 µM; actives 58% (n = 6,200); AID 488915, 2010
SENP7 conf: SENP7 protease inhibitors, retest, confirmation, biochemical, luminescence, single concentration; shares compounds with SENP7 inh; recombinant SENP7, Z-RLRGG-aminoluciferin luminescence, 40 min; inhibition, % at 12.5 µM; actives 69% (n = 6,200)
Casp3 select: caspase-3 protease inhibitors, confirmation, selectivity assay for SENP inhibitor project, biochemical, single concentration. shares compounds with SENP7 inh. purified caspase-3, Z-DEVD-aminoluciferin luminescence, 60 min. inhibition, % at 12.5 µM. actives 60% (n = 6,200). AID 488918, 2010;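 active = mean inhibition above about 50%, limit read from the data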
SENP luc ctr: luminescence interference (SENP counter-screen); Pre-incubated SENP8/Z-RLRGG-aminoluciferin, luciferase luminescence interference; actives 39% (n = 6,200); shares compounds with SENP7 inh; inhibition, % at 12.5 µM;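 active = mean inhibition above about 50% when retested at one dose, limit read from the data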
Of the large screens only hits and unclear results are named; the others gave an inactive call (follow-up assays come after a bar, where shown).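 Rule for the calls, unless noted: active = mean inhibition above about 50% in the one-dose retest (limit read from the data); inactive = the rest.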

COCCCNC(=O)COC(=O)c1ccc(-c2nc3ccccc3s2)s1	SENP6 block 85.7, SENP7 inh 85.8, SENP8 block-2 82.4 | SENP8 conf 61.2 | SENP6 conf 66.5 | SENP7 conf 91.2 | Casp3 select 78.1 | SENP luc ctr 58.9
Cc1occc1C(=O)Nc1ccc2ccccc2c1	SENP8 block-2 82 | SENP8 conf inactive | SENP6 conf 96 | SENP7 conf 102 | Casp3 select 92 | SENP luc ctr 95
O=C1/C(=C/c2cccnc2)Sc2ccccc21	none
Cc1sc(NC(=O)C2=COCCO2)c(C(N)=O)c1C	none (no result: PPC-1+TRAIL kill)
COc1ccc(/C=C(\C#N)C(=O)c2cccn2C)cc1	SENP6 block 79, SENP7 inh 78, SENP8 block-2 69 (no result: PPC-1+TRAIL kill) | SENP8 conf 87 | SENP6 conf 87 | SENP7 conf 94 | Casp3 select 72 | SENP luc ctr 82
CC(NC(=O)c1ccc2nc(Cc3cccc(Cl)c3)oc2c1)c1ccncn1 (stereo not drawn)	none (no result: PPC-1+TRAIL kill, SENP6 block, SENP7 inh, SENP8 block-2)
CCCOc1ccc(C(=O)Nc2ccc3c(c2)OCCO3)cc1	SENP6 block 63.7, SENP7 inh 76.3, SENP8 block-2 72.9 (no result: PPC-1+TRAIL kill) | SENP8 conf inactive | SENP6 conf inactive | SENP7 conf 93.4 | Casp3 select 74.5 | SENP luc ctr inactive
Cc1ccc(N2C(=O)c3ccccc3C2Nc2ccccc2F)nc1 (stereo not drawn)	none
Cn1c(SCC(=O)NCCc2ccccc2)nnc1C1CCCCC1	none (no result: PPC-1+TRAIL kill)
O=C(Nc1ccc(Cl)cn1)c1ccccc1F	SENP6 block 82, SENP7 inh 80, SENP8 block-2 64 | SENP8 conf inactive | SENP6 conf 71 | SENP7 conf 93 | Casp3 select 85 | SENP luc ctr inactive
O=C(OCC(=O)N(Cc1ccccc1)Cc1ccccc1)c1cccc(O)c1	none (no result: PPC-1+TRAIL kill)
O=C(Nc1c2c(nn1-c1ccccc1)CS(=O)(=O)C2)c1ccc(Br)o1	none (no result: PPC-1+TRAIL kill, SENP6 block, SENP7 inh, SENP8 block-2)
CC(=O)Nc1ccc(-c2csc(Nc3cc(C)ccn3)n2)cc1	none
CN(C)c1ccc(C(=O)OCc2ccccc2)cc1	none
COCC(C)NC(=O)c1nn(Cc2ccccc2)c(=O)c2ccccc12 (stereo not drawn)	SENP6 block 61 (no result: PPC-1+TRAIL kill) | SENP8 conf inactive | SENP6 conf inactive | SENP7 conf inactive | Casp3 select inactive | SENP luc ctr inactive
Cn1c(/C(C#N)=C/c2ccc(O)cc2)nc2ccccc21	SENP6 block 53 | SENP8 conf 50 | SENP6 conf inactive | SENP7 conf 65 | SENP luc ctr inactive
CC(C)(C)c1cc[n+](C2=C([O-])c3ccccc3C(=O)/C2=N\S(=O)(=O)c2ccccc2)cc1	SENP6 block 66.0, SENP8 block-1 47.7 | SENP8 conf inactive | SENP6 conf 72.5 | SENP7 conf inactive | Casp3 select inactive | SENP luc ctr inactive
Fc1cccc(/C=N/Nc2nncc3ccccc23)c1	SENP6 block 92.2, TRAIL sens C8 84.2, SENP7 inh 95.5, SENP8 block-2 89.8 (no result: PPC-1+TRAIL kill) | SENP8 conf 78.2 | SENP6 conf 94.1 | SENP7 conf 98.2 | Casp3 select 88.6 | SENP luc ctr 60.8
Cc1cc(C)nc(SC2=CS(=O)(=O)c3ccccc32)n1	none
CS(=O)(=O)N1CCN(c2ccc(NC(=O)c3ccc([N+](=O)[O-])o3)cc2)CC1	none (no result: SENP6 block, SENP7 inh, SENP8 block-2)
O=C1N(c2ccccc2)CCN1c1ccccc1	SENP6 block 83.3, TRAIL sens C8 64.5, SENP7 inh 88.5, SENP8 block-2 69.7 (no result: PPC-1+TRAIL kill) | SENP8 conf inactive | SENP6 conf inactive | SENP7 conf inactive | Casp3 select inactive | SENP luc ctr inactive
Oc1ccc(/C=N/N2CCCCC2)c(O)c1O	SENP6 block 56.0, SENP8 block-1 51.6 (no result: PPC-1+TRAIL kill) | SENP8 conf inactive | SENP6 conf inactive | SENP7 conf inactive | Casp3 select inactive | SENP luc ctr inactive
CCOC(=O)c1cnc2c(C)c(Cl)ccc2c1N1CCN(CC)CC1	none (no result: PPC-1+TRAIL kill)
COc1cc(C2(C)SCCCS2)cc(OC)c1OC	none (no result: PPC-1+TRAIL kill, SENP6 block, SENP7 inh, SENP8 block-2)
Nc1c(C(=O)CSc2nccn2-c2cccc(F)c2)c(=O)[nH]c(=O)n1C1CC1	none (no result: PPC-1+TRAIL kill)
COc1ccc(OC)c(S(=O)(=O)Oc2ccc(N)c3ccccc23)c1	SENP6 block 94.3, SENP8 block-2 72.4 (no result: PPC-1+TRAIL kill) | SENP8 conf inactive | SENP6 conf inactive | SENP7 conf inactive | Casp3 select inactive | SENP luc ctr inactive
COc1cc2ccccc2cc1C(=O)Nc1ccccc1Cl	SENP6 block 57.9 (no result: PPC-1+TRAIL kill) | SENP8 conf 71.6 | SENP6 conf 71.7 | SENP7 conf 91.2 | SENP luc ctr inactive
CCOC(=O)[C@]12CCC=C1N(Cc1cccc3ccccc13)C(=O)[C@H](CC(=O)NCC1CCCCC1)C2	none (no result: PPC-1+TRAIL kill, SENP6 block, SENP7 inh, SENP8 block-2)
O=C(c1ccc2c3n(nc2c1)-c1ccc(Cl)cc1CO3)N1CCCCC1	SENP6 block 87, SENP7 inh 84, SENP8 block-2 86 | SENP8 conf 84 | SENP6 conf 94 | SENP7 conf 100 | Casp3 select 94 | SENP luc ctr inactive
CCOc1ccc(-c2ncncc2-c2ccccc2OC)c(O)c1	none (no result: PPC-1+TRAIL kill)
Cc1cccc(NC(=O)COc2ccc3c(c2)CCC3)n1	SENP6 block 61, SENP7 inh 51 (no result: PPC-1+TRAIL kill) | SENP8 conf 56 | SENP6 conf 56 | SENP7 conf 84 | Casp3 select 60 | SENP luc ctr inactive
CCN(c1ccccc1)c1cc2ccccc2c(=O)[nH]1	SENP6 block 87.6, SENP7 inh 86.2, SENP8 block-2 92.1 (no result: PPC-1+TRAIL kill) | SENP8 conf inactive | SENP6 conf 61.1 | SENP7 conf inactive | Casp3 select inactive | SENP luc ctr inactive
